Assay results reported in publication PMC4336329 (PLoS ONE, 2015).
In all, about 310,000 compounds went through this assay and about 14,000 (4.5%) showed an effect of 50% or more. Effects have a minus sign here. Many of the other results were omitted from the sample, so strong results are more common in it than they were.

Biological target: human ether-à-go-go-related gene (hERG) potassium channel (human, UniProt Q12809)
Assay: primary screen, population patch clamp on CHO cells stably expressing hERG; higher = less effect of the substance
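Also: peak tail current of the secondary pulse compared with the same well before compound.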

Chain of human ether-à-go-go-related gene (hERG) potassium channel (Q12809 whole entry, looked up): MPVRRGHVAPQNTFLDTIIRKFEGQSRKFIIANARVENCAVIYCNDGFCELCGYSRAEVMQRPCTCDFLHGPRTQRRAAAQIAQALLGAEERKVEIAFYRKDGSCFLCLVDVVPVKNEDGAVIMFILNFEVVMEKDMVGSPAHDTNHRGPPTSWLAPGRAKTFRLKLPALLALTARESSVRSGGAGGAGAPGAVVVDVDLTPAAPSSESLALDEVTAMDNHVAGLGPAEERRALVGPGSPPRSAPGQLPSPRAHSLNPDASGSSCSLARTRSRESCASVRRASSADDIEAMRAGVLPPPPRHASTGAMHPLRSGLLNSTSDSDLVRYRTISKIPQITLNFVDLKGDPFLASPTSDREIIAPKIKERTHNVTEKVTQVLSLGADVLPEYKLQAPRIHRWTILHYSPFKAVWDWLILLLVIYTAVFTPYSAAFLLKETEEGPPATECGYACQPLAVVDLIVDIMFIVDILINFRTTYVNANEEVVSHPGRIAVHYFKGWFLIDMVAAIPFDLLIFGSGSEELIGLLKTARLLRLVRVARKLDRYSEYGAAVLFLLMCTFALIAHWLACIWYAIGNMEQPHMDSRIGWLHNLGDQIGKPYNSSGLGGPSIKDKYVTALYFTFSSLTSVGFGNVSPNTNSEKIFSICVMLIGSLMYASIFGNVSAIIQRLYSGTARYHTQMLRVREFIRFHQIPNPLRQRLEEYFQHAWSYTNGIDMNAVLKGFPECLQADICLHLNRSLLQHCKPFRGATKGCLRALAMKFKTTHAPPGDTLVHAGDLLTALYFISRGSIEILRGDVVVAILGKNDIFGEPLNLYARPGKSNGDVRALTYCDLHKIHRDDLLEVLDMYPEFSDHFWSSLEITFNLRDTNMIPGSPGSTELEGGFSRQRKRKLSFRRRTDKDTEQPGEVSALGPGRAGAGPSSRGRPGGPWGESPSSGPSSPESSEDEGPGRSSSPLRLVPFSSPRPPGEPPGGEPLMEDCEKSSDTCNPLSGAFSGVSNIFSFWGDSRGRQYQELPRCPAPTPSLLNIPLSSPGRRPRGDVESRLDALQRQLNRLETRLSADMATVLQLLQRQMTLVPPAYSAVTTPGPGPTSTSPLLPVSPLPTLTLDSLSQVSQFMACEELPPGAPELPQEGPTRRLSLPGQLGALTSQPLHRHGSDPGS

Compound	hERG current change (%, negative = inhibition) at 10uM [%]
CCOC(=O)c1c(C)oc(/N=C/c2ccccc2O)c1C#N	7.61
Cc1ccc(S(=O)(=O)NCCC(=O)OCC(=O)NC(=O)c2cccn2C)cc1	-12.5
CCN(Cc1ccccc1)C(=O)CCc1nnc(CCCc2ccccc2)o1	21.1
O=c1[nH]ncn1-c1cccc(C(F)(F)F)c1	10.8
CC1(C)CC(CC(=O)NC(=S)Nc2ccc([N+](=O)[O-])cc2)C(=O)O1 (stereo not shown)	-21.2
CCCCCc1cc(=O)oc2c(C(CCN3CCCC3)c3cc(OC)c(OC)c(OC)c3)c(OC)cc(OC)c12 (stereo not shown)	-65.6
COc1cccc(C(=O)NC23CC4CC(CC(C4)C2)C3)c1	2.17
CNC(=S)N(Cc1ccc(OC)cc1)Cc1cc2ccc(C)cc2[nH]c1=O	14
O=C(CCN1C(=O)[C@@H]2Cc3ccccc3CN2C1=O)N[C@@H](Cc1ccccc1)C(=O)O	8.75
O=C1C2C3C=CC(C4CC34)C2C(=O)N1/N=C/c1ccc(-c2ccc(Cl)cc2[N+](=O)[O-])o1 (stereo not shown)	-13.5
Cc1nn(-c2ccccc2)c(C)c1NC(=O)COC(=O)C1CC(=O)N(CCc2ccccc2)C1 (stereo not shown)	9.52
Cc1cc(NC(=O)Nc2ccc(Cl)c(Cl)c2)n(-c2ccccc2)n1	13.9
OCCN(CCCn1c(C(F)(F)F)nc2ccccc21)c1nc(CN2CCCCC2)cs1	-19
Cc1ccc(/C=C(\NC(=O)c2ccccc2)C(=O)NCCN2CCOCC2)o1	-3.91
Cc1ccc(C)c(NC(=O)CN(C)S(=O)(=O)c2ccc(F)cc2)c1	3.47
CC(=O)Nc1ccc(S(=O)(=O)Nc2c(C)nn(-c3ccccc3)c2C)cc1	-7.68
CN1CCN(C(=O)c2ccc(OCCOc3ccccc3)cc2)CC1	-9.69
Cc1ccc(N2C(=O)C3C4C=CC(C4)C3C2=O)cc1C (stereo not shown)	13.3
COc1nc(-c2ccccc2)ccc1-c1noc(C)n1	-5.52
O=C(CSc1nnc(-c2ccco2)c(-c2ccco2)n1)Nc1ccccc1	-75.2
COc1ccc(-c2ccc(C#N)c(SCC(=O)OCc3ccccc3)n2)cc1OC	-2.31
CCOC(=O)N1CCN(C(=O)CSc2nc(-c3cccc(C)c3)ns2)CC1	-38.8
CCCN1CCN(CCCNC(=O)c2cc3c(=O)[nH]c4ccc(C)cc4c3s2)CC1	-29.5

Compound	hERG current change (%, negative = inhibition) at 10uM [%]
NC(=O)c1ccccc1NC(=O)CN1CCN(Cc2ccccc2)CC1	-78.3
CC(=O)Nc1ccc(S(=O)(=O)N(C)S(=O)(=O)c2ccc(F)cc2)cc1	-63.3
COc1ccccc1N1CCN(C(=O)CSc2nnc3n2C(C)(C)Cc2ccccc2-3)CC1	-37.4
CCc1ccc2[nH]c(C(=O)Nc3ccc4c(c3)OCO4)cc2c1	18.8
CC(C)OCC(O)CN1CCN(CCN2C(=O)c3cccc4cccc(c34)C2=O)CC1.Cl (stereo not shown)	-51.7
O=C(NCCc1nc2ccccc2[nH]1)/C(=C/c1ccco1)NC(=O)c1ccccc1Br	-64.9
COc1ccc(C(=O)C2CCCN(Cc3ccc4nonc4c3)C2)cc1F (stereo not shown)	-41.1
COc1ccc(N2CCN(C(=O)CNC(=O)Cc3ccccc3)CC2)cc1	-13.3
CCN1CN(CCc2ccccc2)CNC1=S	5.61
COc1ccccc1N1CCN(C2CCN(C(=O)c3cccc(F)c3)CC2)CC1.O=C(O)C(=O)O	-33.1
O=C(C1CCN(c2ncnc3c2nc2n3CCCCC2)CC1)N1CCN(c2ccc(F)cc2)CC1	-51.5
C/C=C(\C)CN1CCC(Oc2cccc(C(=O)NCc3ccccn3)c2)CC1	-4.59
COC(=O)c1ccccc1NC(=O)CN1CCN(Cc2ccccc2)CC1	-74.5
O=C1c2ccccc2C(=O)N1CCCCN(C(=O)c1cc([N+](=O)[O-])cc([N+](=O)[O-])c1)c1ccc(Cl)cc1	5.87
Cc1cccc(C(=O)N2CCCC(Nc3ccc(C(C)C)cc3)C2)n1 (stereo not shown)	0.95
O=C(NCCc1nc2ccccc2[nH]1)/C(=C/c1ccco1)NC(=O)c1ccc(Br)cc1	-69.9
CC(C)OCCCNC(=O)c1cc(-c2cccs2)nc2ccccc12	0.89
Cc1occc1-c1nnc(SCc2cc(=O)n3cc(Br)ccc3n2)n1C	-47.7
CC(NCc1ccc2c(c1)OCO2)C(=O)NC1CCCc2ccccc21.O=C(O)C(=O)O (stereo not shown)	-22.6
COc1cccc(NS(=O)(=O)c2cc3c(cc2C)NC(=O)CO3)c1	-38.7
Cc1nnc2ccc(N3CCN(c4cccc(C(F)(F)F)c4)CC3)nn12	-61.8
CN1CCN(c2nc(N3CCN(CCO)CC3)nc3ccccc23)CC1.Cl	7.33
COc1ccc(CNC(=O)c2nnn(CC(=O)Nc3cc(C)cc(C)c3)c2N)cc1	11.9

Compound	hERG current change (%, negative = inhibition) at 10uM [%]
Cc1ccccc1N1CCN(C2CCCN(C(=O)CN3CCCC3=O)C2)CC1 (stereo not shown)	5.78
Cc1cc(N2C(=O)c3ccc(C(=O)Nc4ccccc4O)cc3C2=O)no1	14.1
Cc1[nH]n(-c2cccc(Cl)c2)c(=O)c1-c1ccccc1	17.1
Cc1ccc(-c2csc(NC(=O)c3ccc(Br)cc3)c2C(=O)O)cc1	46.9
O=C(Oc1ccc(Cl)cc1)c1ccc(COC(=O)c2cnccn2)cc1	14.9
Cc1ccc2c(c1)sc(-c1ccc(N(C)C)cc1)[n+]2C.[I-]	-60
CC1=CC(c2ccccc2)n2nc(N3C(=O)C4CC=CCC4C3=O)nc2N1 (stereo not shown)	-7.93
CCOC(=O)c1c(C)[nH]c(N=Nc2ccc(OC)cc2)c1C	-0.496
N=c1c(S(=O)(=O)c2ccc(Cl)cc2)cc2c(=O)n3ccccc3nc2n1CCN1CCOCC1	-46.4
Cc1ccc(C(=O)OCC(=O)Nc2ncc(C(F)(F)F)cc2Cl)cc1NC(=O)c1ccco1	-50.1
Cc1ccc(-c2cc(-c3ccccc3)c(C#N)c(Br)n2)cc1	-4.18
CCC(C)(C)n1nnnc1C(c1cc2ccc(C)cc2[nH]c1=O)N(Cc1cccnc1)Cc1ccco1 (stereo not shown)	-60.6
Cc1nn(CC(=O)Nc2ccc(Cl)c(S(=O)(=O)N(C)C)c2)c(C)c1[N+](=O)[O-]	-61.3
CCc1cc(C(=O)NNC(=S)Nc2cccc(C)c2)cs1	3.09
COc1ccc(-n2c(SCc3ccc([N+](=O)[O-])cc3)nnc2-c2ccccc2)cc1	-24.4
NC(=O)C1=C[C@H](c2ccc(C(F)(F)F)cc2)C[C@H](OCCCCO)O1	-4.54
Cc1ccc(C#N)c(SCc2ccccc2[N+](=O)[O-])n1	2.72
CN(Cc1cccc(C(F)(F)F)c1)C(=O)C1CCC(=O)N(CC2CCCCC2)C1 (stereo not shown)	-6.77
COc1ccc(C(=O)C[n+]2cn(C(F)F)c3ccccc32)c(F)c1.[Br-]	-4.45
CCCNC(=O)Cc1c(C)n(C(=O)c2ccc(Cl)cc2)c2ccc(OC)cc12	14.6
CCOC(=O)C1=C(CN2CCN(C(=O)c3ccco3)CC2)NC(=O)NC1c1ccc(OC(C)C)cc1 (stereo not shown)	-69.3
COc1ccc(NC(=O)NCCN2CCN(c3ccc(C)cc3)CC2)c(Cl)c1	-8.96
CCCCn1c(NCc2ccc3c(c2)OCO3)nc2ccccc21	-61

Compound	hERG current change (%, negative = inhibition) at 10uM [%]
N#Cc1nc(-c2ccco2)oc1NCc1ccc(F)cc1	-4.84
Cc1cc(C)cc(C(=O)OCC(=O)N2CCCC2)c1	9.79
Cc1nc(N2CCN(C(=O)CCC(=O)O)CC2)c2c(C)c(C)sc2n1	-1.2
O=C1C2CCCN2C(=O)N1CCN1CCN(CCO)CC1 (stereo not shown)	-5.52
CCC(C)(C)n1nnnc1C(C(C)C)N1CCN(C(=O)c2ccco2)CC1 (stereo not shown)	-29.7
CC(C)c1ccc(NC(=O)C(c2ccccc2)N2CCN(C(=O)c3ccco3)CC2)cc1 (stereo not shown)	-69.8
COc1cc2ccccc2cc1C(=O)N1CCCC(C(F)(F)F)C1 (stereo not shown)	-14.3
CC(=O)c1cccc(NC(=O)CCn2c(=S)oc3ccccc32)c1	9.8
Cc1ccc(N2CC(C(=O)N/N=C/c3cccc([N+](=O)[O-])c3)CC2=O)cc1 (stereo not shown)	-22.2
CC1CCN(S(=O)(=O)c2ccc(NC(=O)C3CSC4(C)CCC(=O)N34)cc2)CC1 (stereo not shown)	-6.34
CN(Cc1ccccc1)C(=O)c1ccccc1NC(=O)c1ccccc1	-12.7
CCOC(=O)C1CCN(S(=O)(=O)c2ccc(C(=O)OC)cc2)CC1	-1.7
COc1ccc(CNC(=O)C(C)Sc2nc3ccccc3c(=O)n2CCCN2CCOCC2)cc1 (stereo not shown)	-84.9
Cc1c(C(=O)N2CCOCC2)c(S(=O)(=O)N2CCN(c3ccc(Cl)cc3)CC2)c(C)n1C	-37.6
O=C(COc1ccc2ccc(=O)oc2c1)N1CCN(C(=O)C2COc3ccccc3O2)CC1 (stereo not shown)	-46.2
Cn1c(SCCCC(=O)c2ccccc2)nnc1-c1ccncc1	-42.9
CC(C)c1cc(-c2cc(-c3ccc(Cl)cc3)on2)nc(NC2CCCC2)n1	13.3
COc1ccc(C(=O)NCCC2=CCCCC2)cc1	-9.79
COc1ccc(Cc2c(O)nc(SCC(=O)NC34CC5CC(CC(C5)C3)C4)[nH]c2=O)cc1	4.4
Cc1ccccc1NS(=O)(=O)c1cc(OCC(N)=O)c(C)cc1Cl	5.68
Cl.N=c1sccn1CC(=O)Nc1ccc(S(N)(=O)=O)cc1	18.2
O=C(CSc1nncc(=O)[nH]1)NC1CCCCC1	27
